JMJD2A Tudor: qHTS Assay for Inhibitors of JMJD2A-Tudor Domain; Lysine-specific demethylase 4A (Homo sapiens), O75164; AlphaScreen JMJD2A-Tudor / H3K4me3 peptide binding; Potency, µM (top dose mostly 114 µM), inactives show at the highest dose activity change, negative = inhibition, usual class: inhibitors; 390,000 compounds, 4.4% hits; further: potency means the concentration at half of the fitted maximal effect; on the % scale 0 is the no-effect control and ±100 the full control effect; nearly all actives have a fitted effect of over 50% in size
PI5P4Ka inh: qHTS for Inhibitors of phosphatidylinositol 5-phosphate 4-kinase (PI5P4K); 330,000 compounds, 1.2% hits; PI5P4Kalpha enzyme, ADP-Glo luminescence, 60 min; active compounds read low; Phosphatidylinositol 5-phosphate 4-kinase type-2 alpha (Homo sapiens), P48426; max response, %; active means max response of -50% or lower; inconclusive means between -30% and -50%; inactive means -30% or higher; further: value at the top dose of about 77 µM; on the % scale 0 is the no-effect control and ±100 the full control effect
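Luminescence from ADP-Glo served as readout of PI5P4Kalpha activity in a qHTS format. Reaction: enzyme, substrate, compound, ATP at 5 microM final, 60 min at RT.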
BAZ2B block: qHTS Assay for Inhibitors of BAZ2B | Bromodomain adjacent to zinc finger domain protein 2B (Homo sapiens), Q9UIF8 | AlphaScreen BAZ2B-H3K14Ac peptide displacement | Potency, µM (series often up to 114 µM), for the others: at the highest dose activity change, negative = inhibition, most hits filed as inhibitors | AID 504333, 2011 | 360,000 compounds, 4.4% hits; further: potency means the concentration at half of the fitted maximal effect; on the % scale 0 is the no-effect control and ±100 the full control effect; nearly all actives have a fitted effect of over 60% in size
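BAZ2B (50 nM) with biotin-H3(5-23)K14Ac peptide (50 nM) in PBS pH 7.4, 0.01% Tween-20, preformed 30 min, then compound 30 min at room temperature; top concentration 110uM. AlphaScreen streptavidin donor/nickel chelate acceptor beads (10 ug/mL final), 20 min dark, signal read.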
PLK1 PBD block: qHTS for Inhibitors of PLK1-PDB (polo-like kinase 1 - polo-box domain): Primary Screen; AID 720504, 2013; 360,000 compounds, 2.8% hits; Serine/threonine-protein kinase PLK1 (Homo sapiens), P53350; Potency, µM, inactives show max response, negative = inhibition, actives largely listed as inhibitors; Plk1 PBD binding of FITC phosphopeptide, fluorescence polarization; further: potency means the concentration at half of the fitted maximal effect; series mostly up to about 57 µM; on the % scale 0 is the no-effect control and ±100 the full control effect; nearly all actives have a fitted effect of over 65% in size
Target sequence (P53350 whole entry, looked up, the tested form may be a part): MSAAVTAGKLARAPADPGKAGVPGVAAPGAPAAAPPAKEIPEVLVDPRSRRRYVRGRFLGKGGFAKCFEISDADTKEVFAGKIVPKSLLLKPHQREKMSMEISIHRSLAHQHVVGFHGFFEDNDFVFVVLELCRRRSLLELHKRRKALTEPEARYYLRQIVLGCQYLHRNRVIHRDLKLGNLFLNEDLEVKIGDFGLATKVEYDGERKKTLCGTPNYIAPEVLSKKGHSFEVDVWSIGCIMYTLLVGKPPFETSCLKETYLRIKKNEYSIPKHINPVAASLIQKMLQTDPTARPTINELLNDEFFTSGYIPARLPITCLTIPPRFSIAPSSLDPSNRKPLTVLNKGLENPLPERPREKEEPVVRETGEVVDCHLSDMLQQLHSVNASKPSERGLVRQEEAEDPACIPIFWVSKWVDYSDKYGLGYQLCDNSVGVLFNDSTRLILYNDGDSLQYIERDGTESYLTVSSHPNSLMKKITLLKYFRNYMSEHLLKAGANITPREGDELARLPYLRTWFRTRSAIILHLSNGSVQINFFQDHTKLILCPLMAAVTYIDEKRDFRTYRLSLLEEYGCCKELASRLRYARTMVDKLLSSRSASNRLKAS
GCN5L2 inh: qHTS Assay for Inhibitors of GCN5L2; Histone acetyltransferase KAT2A (Homo sapiens), Q92830; GCN5L2 HAT assay, ThioGlo1 CoA-SH fluorescence; Potency, µM (titrated, usually from 58.9 µM), inactives show at the top dose activity change, negative = inhibition, most hits filed as inhibitors; 390,000 compounds, 0.21% hits; further: potency means the concentration at half of the fitted maximal effect; on the % scale 0 is the no-effect control and ±100 the full control effect
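Compounds, pin-transferred from DMSO stocks, meet 20nM GCN5L2 for 15 min before the reaction begins with H3(1-25) peptide (75uM) and acetyl-CoA (70uM). Thiol-reactive ThioGlo1 reports CoA release over 20 min at room temperature.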
HP1b chromo inh: HTS for Inhibitors of HP1-beta Chromodomain Interactions with Methylated Histone Tails; Chromobox protein homolog 1 (Homo sapiens), P83916; AlphaScreen HP1-beta / biotin-H3K9me3 peptide binding; Potency, µM (titrated, usually from 114 µM), inactives show top-dose activity change, negative = inhibition, hits mostly inhibitors; 390,000 compounds, 0.56% hits; AID 540317, 2011; further: potency means the concentration at half of the fitted maximal effect; nearly all actives have a fitted effect of over 70% in size
Target sequence (P83916 whole entry, looked up): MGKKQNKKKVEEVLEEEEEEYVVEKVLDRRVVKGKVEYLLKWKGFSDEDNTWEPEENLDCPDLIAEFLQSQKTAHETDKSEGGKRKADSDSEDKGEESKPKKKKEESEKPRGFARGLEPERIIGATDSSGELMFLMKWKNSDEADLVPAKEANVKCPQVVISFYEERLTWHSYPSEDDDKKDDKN
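Compound inhibition of the preformed complex between 50 nM HP1-beta and 50 nM biotinylated H3K9me3 peptide was read by AlphaScreen. Buffer was PBS pH 7.4 with 0.01% Tween-20. Incubations ran 30 min at room temperature, with 10 ug/mL donor/acceptor beads.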
Active calls of the source: *; ? = inconclusive; · = not tested or not shown; [ ] = dose if it differs, or a comment. Compounds with a hit are over-represented: about 7% of the library has one in this group of screens. Unless noted, the call rests on the fitted dose curve; in most records, active means well fitted curve in the direction sought with a large enough effect; inconclusive means small, poorly fitted or top-dose-only effect, or another doubt; inactive means no such curve, though single readings can be large; an effect the other way counts as inactive or inconclusive.

SMILES	JMJD2A Tudor	PI5P4Ka inh	BAZ2B block	PLK1 PBD block	GCN5L2 inh	HP1b chromo inh
CCC(=O)Nc1ccc2oc(-c3cccc(C)c3)nc2c1	?	?	-1.7%	2.99µM*	-4.2%	?
CC(=O)NC(C)(c1ccccc1)c1nc(-c2cnc3ccccc3c2)cs1 (centres undefined)	·	-1.7	·	-2.6%	·	·
CCOC(=O)/C(=C/c1ccc(OC(=O)c2ccncc2)cc1)C(C)=O	-10.0%	3.7	2.2%	?	-12.2%	24.4%
COc1ccc(CC(=O)NCc2n[nH]c(=S)n2-c2ccccc2OC)cc1	14.1µM*	2.6	·	-9.2%	-7.2%	52.4%
CCc1c(C)nc(SCC(=O)N2CCCCC2CC)[nH]c1=O (centres undefined)	-14.0%[11.4 µM]	-18.3	-10.7%	23.8µM*	-18.2%	-1.1%
N#CC1=C(N)Oc2n[nH]c(-c3cccs3)c2C1c1cccs1 (centres undefined)	-24.8%	-53.3*	-27.6%	23.8µM*	1.0%	13.8%
Nc1nn(-c2ccccc2)c(N)c1N=Nc1ccccc1	?	121.1	39.8µM*	-12.6%	0.4%	?
O=C(CCNC(=O)c1ccccc1)Nc1cccnc1	44.7µM*	?	19.4%	26.7µM*	-2.5%	-1.1%
CS(=O)(=O)N1Cc2cc(C(=O)NCC3CC3)nc(-c3cccc(-c4cccnc4)c3)c2[C@@H]1CCO	·	1.7	·	-10.4%	·	·
CCN(CC)CCOc1c(C)cccc1Cl	-12.6%	5.2	79.4µM*	-6.3%	4.0%	17.8%
O=C1COc2ccc(S(=O)(=O)CCC(=O)N3CCN(c4cccc(C(F)(F)F)c4)CC3)cc2N1	-25.5%	-1.4	-20.0%	-12.2%	-24.1%	28.1%
O=C(O)c1ccccc1SCCS(=O)(=O)c1ccc(Cl)cc1Cl	7.2%	-0.1	-4.2%	-8.9%	6.3%	38.6%
O=C1C(Cl)=C(NCc2ccco2)C(=O)c2ccccc21	?	4.2	·	-11.0%	·	50.1µM*
CCN1C(=O)/C(=C/C=C2\N(CC)c3cc(S(=O)(=O)N(C)C)ccc3N2c2ccccc2)SC1=S	-30.9%[11.4 µM]	-8.9	8.91µM*	41.5%	-0.9%	-16.7%
COC(=O)c1sc(NC(=O)c2ccc(Cn3cc(Cl)cn3)o2)c(C#N)c1C	?	?	-36.6%	2.99µM*	-20.7%	-41.2%
CCn1c(C)cc(/C=C2/SC(=S)N(CC(=O)O)C2=O)c1C	-31.3%	5.7	-31.6%	4.5%	-14.5%	0.5%
CCOC(=O)/C=C1/N(C)c2ccccc2C1(C)C	-7.0%	6.3	-17.9%	-7.8%	-6.7%	34.5%
O=C(O)c1cc([N+](=O)[O-])c(Sc2nc3ccccc3[nH]2)c([N+](=O)[O-])c1	-7.4%	-26.6	-7.1%	21.2µM*	3.1%	26.0%
N#Cc1ccc(C(=O)Nc2nnc(-c3ccco3)o2)cc1	79.4µM*	6.2	17.8µM*	-6.4%	1.1%	35.2%
Cc1ccc(OCCNC(=O)C2CC(=O)N(Cc3ccccc3)C2)cc1 (centres undefined)	-4.5%	-0.3	-0.3%	0.2%	-3.7%	20.1%
COc1ccccc1CN1CCN(C(=O)c2ccncc2)CC1	7.94µM*	0.7	25.1µM*	-0.5%	-2.6%	?
CC(C)CCn1nc(C(=O)OCC(=O)NC(C)c2ccccc2)c2ccccc2c1=O (centres undefined)	·	-14.1	·	0.2%	·	·
C=CCn1c(-c2sccc2C)n[nH]c1=S	7.08µM*	-13.3	-4.3%	-13.1%	0.7%	23.4%
CCN1CCN(CCNC(=O)c2ccc(/C=C3/Sc4ccccc4N(Cc4ccccc4C)C3=O)cc2)CC1	-35.3%[11.4 µM]	-1.9	?	-9.1%	-4.5%	-19.1%
CCOC(=S)N/C(=N\S(C)(=O)=O)c1ccccc1	-11.0%[11.4 µM]	0.6	-18.6%	16.8µM*	-14.9%	19.4%
SMILES	JMJD2A Tudor	PI5P4Ka inh	BAZ2B block	PLK1 PBD block	GCN5L2 inh	HP1b chromo inh
COc1ccc(NC(=O)Nc2ccc3c(c2)C(=O)N([C@@H](C)CO)C[C@@H](C)[C@@H](CN(C)S(=O)(=O)c2cn(C)cn2)O3)cc1	-18.7%	-1.8	·	-6.7%	1.6%	33.2%
O=C(N/N=C/c1ccccc1O)c1cccc2ccccc12	-9.6%	5.6	5.8%	-8.9%	-22.5%	36.9%
Cc1nnc(C)n1/N=C/c1ccccn1	3.1%	0.2	-1.4%	2.8%	-3.8%	39.4%
COc1ccccc1CNC(=O)COC(=O)c1cc(-c2ccco2)nc2ccccc12	20µM*	·	39.8µM*	?	-28.8%	?
COc1cc(CNc2ccc(N3CCN(C(C)=O)CC3)cc2)ccc1OCc1ccc(F)cc1	?	1.0	22.4µM*	-5.3%	-3.7%	?
CN(C)c1ccc(/C=C2/C[N+](C)(C)C/C(=C/c3ccc(N(C)C)cc3)C2=O)cc1	39.8µM*	-16.4	·	38.8%	·	39.8µM*
O=C(Nc1ccc(F)c(Cl)c1)C1CCN(c2ncnc3c2nc2n3CCCCC2)CC1	-21.4%	-7.6	-4.0%	-13.1%	-5.0%	11.4%
Cc1cc(C)cc(NC(=O)CCc2c(C)nc3nc(CNC(=O)c4cccc(F)c4)nn3c2C)c1	5.0%	·	-2.8%	·	-6.1%	44.8%
COC(=O)CSc1nnc(NC(=O)c2ccc3c(c2)OCO3)s1	-6.4%	-0.7	-6.1%	-1.2%	-1.7%	51.8%
Cc1ccc2onc(CNC(=O)N3CCN(c4cc(Cl)ccc4C)CC3)c2c1	-13.9%	·	-28.1%	·	-6.8%	22.0%
CCc1sc(NC(C)=O)nc1-c1ccccc1	-10.3%	-1.2	?	-11.8%	2.6%	21.3%
OCCN(Cc1ccccc1)Cc1ncccc1O	-9.1%	-10.6	·	-4.7%	·	32.5%
COc1cccc(C2c3cc4c(cc3OC(N3CCOCC3)C2C)OCO4)c1O (centres undefined)	39.8µM*	11.4	·	-0.5%	·	?
COc1ccc(N2CCN(C(=O)CCS(=O)(=O)c3ccc4c(c3)NC(=O)CO4)CC2)cc1	?	0.2	-29.3%	23.8µM*	-2.8%	-11.7%
CCC(C)c1ccccc1NC(=O)CN(CC)CC(=O)Nc1ccc2c(c1)OCCO2 (centres undefined)	-30.8%	3.2	·	-7.8%	-5.6%	0.3%
